# Pf growth 48h: P. falciparum growth inhibition at 48 hours (one generation); P. falciparum luciferase growth in erythrocytes, 48 h; Potency, µM (highest dose often 28.7 µM), actives largely listed as inhibitors; 5.9% of 310,000 active
#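 Read-out is firefly luciferase luminescence from an integrated reporter in P. falciparum, so falling signal marks reduced parasite growth. Infected erythrocytes were at 2% hematocrit and 0.1% parasitemia (final) in Albumax-supplemented RPMI 1640.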
# CHX counter: counter-screen hit for Shiga toxin inhibitors, cycloheximide; 12% of 300,000 active; cell reporter, cycloheximide protein synthesis inhibition counterscreen; max response, %; in the data active = max response mostly above about 13%, no sharp cut-off; inactive = mostly below about 14%; note: read at 38.3 µM for the half of the compounds with a filed dose
# Marburg entry inh: Marburg virus entry inhibition; Marburg virus pseudotyped entry inhibition, cell reporter; Potency, µM (doses to about 37.8 µM), usual class: inhibitors; 1.8% of 300,000 active; AID 540276; calls by dose curve; tested in HEK293 cells
# Pf growth 96h: P. falciparum growth inhibition at 96 hours; AID 504834; 6.9% of 320,000 active; P. falciparum luciferase reporter growth, 96 h; Potency, µM (doses to about 28.7 µM), most hits filed as inhibitors
#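 Delayed-death screen, second-generation endpoint: infected erythrocytes, 2% hematocrit, 0.05% parasitemia final; 96 hours at 37 C, 5% CO2; luciferase detection reagent; luminescence decrease equals reduced growth.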
# Lassa entry inh: Lassa virus entry inhibition | Lassa virus pseudotype entry inhibition, cell reporter | Potency, µM (highest dose often 37.9 µM), actives largely listed as inhibitors | 1.2% of 300,000 active | AID 540256; calls by dose curve; tested in HEK293 cells; note: nearly all actives have a fitted effect of over 50% in size
# Shiga toxin inh: blocks Shiga toxin action in Vero cells. Vero cells, Shiga toxin protein synthesis inhibition reporter. inhibition, % at 38.7 µM. 9.2% of 290,000 active; in the data active = inhibition mostly above about 28%, no sharp cut-off; inactive = mostly below about 43%
# Numbers stand for hits; . = inactive; ? = inconclusive; / = no result given; + = active, no number; [ ] = another dose, or the depositor's remark. The list is not random: actives were taken first. Their share in the collection is about 19%. Unless noted, calls come from the whole dose curve; as a rule, active = well fitted inhibition curve with a large enough effect; inconclusive = small, poorly fitted or top-dose-only effect, or another doubt; inactive = no such curve, though single readings can be large or run the other way.
SMILES,Pf growth 48h,CHX counter,Marburg entry inh,Pf growth 96h,Lassa entry inh,Shiga toxin inh
O=C(NCc1ccc(F)cc1Cl)C1CCN(S(=O)(=O)N2CCCCC2)CC1,.,.,/,3.3µM,/,.
COCC(=O)Nc1cc(C(=O)NCCc2ccccc2)ccc1Cl,.,86,?,.,10µM,74
N#Cc1ccc(C(=O)Nn2cnnc2)cc1,.,.,/,.,/,.
Cc1csc(NC(=O)c2cncc(Br)c2)n1,.,53,/,.,/,.
COc1ccc(/C=C/c2cc(OC)cc(=O)o2)cc1,/,49,/,/,/,86
CC(=O)c1c(C)nn(C(=O)c2cccs2)c1C,/,.,.,.,/,.
O=C(CCNS(=O)(=O)c1cccs1)N1CCc2ccccc2C1,.,28.7,.,/,.,86.3
CN(C)c1ccc2c(c1)N=C(c1ccco1)OP2(=S)N1CCOCC1 (stereo not given),.,31,.,.,.,77
Cc1nc(SCC#N)c2c3c(sc2n1)CCC3,.,.,.,/,.,.
COc1ccc(OC)c(NC(=O)CSc2ccc(-c3cccnc3)nn2)c1,.,.,?,?,.,.
O=c1cc(CSc2ccccc2)[nH]c2ccccc12,10µM,.,/,.,/,.
Cc1ccc(C)c(NC(=S)NC(NC(=O)Cc2ccccc2)C(Cl)(Cl)Cl)c1 (stereo not given),?,.,?,/,?,.
COc1ccccc1N(C)S(=O)(=O)c1ccc(C)c(C(=O)Nc2nccs2)c1,12µM,/,.,?,.,/
CCOC(=O)CNC(=O)CSc1nc(-c2ccc(OC)cc2)ns1,.,.,.,.,.,.
CC1=C([N+](=O)[O-])C(c2cccc(Br)c2)C2=C(N1)c1ccccc1C2=O (stereo not given),4.7µM,.,1.3µM,/,?,.
CCc1nc2ccccc2c(C(=O)OCC(=O)Nc2cccc(S(=O)(=O)N3CCOCC3)c2)c1C,?,.,4.6µM,?,?,.
Cc1ccc(OCC(=O)Nc2cc(C(C)(C)C)on2)cc1C,5.2µM,.,/,.,/,.
COc1ccc(OCCn2c(C)nc3cc(C)c(C)cc32)cc1,/,/,.,/,.,/
CCCCC(=O)N/N=C(\C)CC(=O)Nc1ccccc1Br,.,.,.,.,.,.
COc1ccc(CCNC(=O)CCCCn2c(=O)c3ccccc3n(Cc3ccc(F)cc3Cl)c2=O)cc1OC,/,/,.,/,.,/
CCO[C@H]1OC(C(=O)N2CCCCCCC2)=C[C@@H](C2CCCCC2)[C@@H]1CCCO,?,.,/,9.3µM,/,.
COc1ccc(Cn2c3nc4ccccc4nc3c3c(=O)n(Cc4ccco4)cnc32)cc1,9.28µM,.,.,.,/,.
COc1ccc(NC(=O)CCn2nc(C)cc2C)cc1,.,.,.,.,.,.
COc1ccc(S(=O)(=O)Cc2ccc(C(=O)NC3CCCCCC3)o2)cc1,.,.,/,7.4µM,/,.
CCOc1cc(-c2ccc(OC(=O)c3ccc(Cl)cc3)c(OC)c2)cc(=O)c2c(C)oc(C)c12,/,/,.,/,.,/
SMILES,Pf growth 48h,CHX counter,Marburg entry inh,Pf growth 96h,Lassa entry inh,Shiga toxin inh
CCc1ccc(C(=O)Nc2cccc(-c3nn[nH]n3)c2)s1,?,.,?,.,.,.
O=[N+]([O-])c1ccc(C2[C@H]3C(c4ccccc4)=NC4(CCCC4)N23)cc1 (stereo not given in full),.,.,/,?,/,.
CCc1nc2ccccc2c(C(=O)OCC(=O)Nc2cccc(S(=O)(=O)NC3=NCCCCC3)c2)c1C,?,.,?,.,22µM,.
O=C(COC(=O)c1ccccc1Br)Nc1ccccc1F,.,55,.,.,.,57
COCC(=O)N(Cc1cc2ccc(C)cc2[nH]c1=O)c1ccc(C)cc1C,.,.,?,?,.,.
Cc1ccc(NC(=O)CSc2nnc(C3CC3)n2C)cc1S(=O)(=O)N1CCCCC1,13µM,/,/,?,/,/
Cc1cc(N2CCCCC2)nc(NCc2ccccc2)n1,3.3µM,.,3.2µM,2.9µM,?,.
Oc1ccccc1Nc1ncnc2c1oc1ccccc12,?,38.5,.,?,.,.
COc1ccc2oc(C(=O)NC3CCCCC3)c(C)c2c1,.,47.2,/,.,/,113.8
CC1CC(C)CN(c2ccc([N+](=O)[O-])nc2)C1 (stereo not given),?,17.1,/,?,/,.
Nc1c(Cl)cc2c(c1Br)Cc1ccccc1-2,/,/,?,/,.,/
CN(C)P(=O)(Nc1cccc2ccccc12)Nc1cccc2ccccc12,4.65µM,/,.,?,.,/
CC1Cc2nc(SCC(=O)Nc3ccc4c(c3)OCCO4)n(C)c(=O)c2S1 (stereo not given),?,9.0,.,?,.,.
Cc1ccsc1CNCC(O)c1ccccc1 (stereo not given),11.7µM,.,.,.,.,.
Cc1ccc(N2C(=O)N(CC(=O)NCc3ccc(Cl)cc3)C(=O)C2C)cc1 (stereo not given),.,.,.,.,?,.
Cn1c(=O)c2c(nc(NCCOc3ccc(C(C)(C)C)cc3)n2C)n(C)c1=O,?,.,?,?,.,.
COc1ccccc1NC(=O)Nc1nnc(C(C)C)s1,.,51,?,.,?,75
O=C(Nc1ccc(Cl)cc1)c1cc(S(=O)(=O)N2CCOCC2)cs1,/,.,?,.,?,.
COC(=O)CC1C(=O)NCCN1C(=O)CSc1nc2ccccc2o1 (stereo not given),.,.,.,.,.,.
Cc1ccc(NC(=O)NNC(=O)c2ccccc2)cc1,.,22,/,.,/,44
COc1ccc(C(CC(=O)c2ccc(O)cc2)S(=O)(=O)c2ccc(C)cc2)cc1 (stereo not given),.,42,.,.,.,66
COc1ccccc1-n1c(=O)n(C)c2c(C(N)=O)nc(-c3cccc(OC)c3OC)nc21,/,/,/,/,.,/
CCOC(=O)c1cc(C)n(CC2CCC(C(=O)Nc3ccc(C(=O)OC)cc3)CC2)c1C (stereo not given),/,/,/,/,.,/
O=C(COc1ccc2ccccc2c1Br)N1CCOCC1,.,.,.,/,?,39
COc1cc(/C=C2\COC/C(=C\c3ccc(O)c(OC)c3)C2=O)ccc1O,10.4µM,33.1,?,?,?,37.1
SMILES,Pf growth 48h,CHX counter,Marburg entry inh,Pf growth 96h,Lassa entry inh,Shiga toxin inh
Cc1cccc(-c2nc(C#N)c(NC3CCCCC3)o2)c1,.,50,?,4.7µM,.,168
Cc1ccc(S(=O)(=O)N/N=C\c2ccc([N+](=O)[O-])o2)cc1,.,.,.,.,.,.
CCN(CC)S(=O)(=O)c1ccc2c(c1)nc(CCC(=O)Nc1ccccc1Cc1ccccc1)n2CC,12µM,.,?,/,?,.
COc1ccccc1CNC(=O)CCC(=O)N1Cc2ccccc2Oc2ncccc21,/,/,/,/,.,/
Cc1ccccc1C(=O)Nc1cccc(NC(=O)c2ccc(-c3ccc(Br)cc3)o2)c1,?,.,?,?,?,.
CCc1ccc(Nc2cc(=O)n(C3CCCCC3)c(=O)[nH]2)cc1,0.147µM,30.2,.,.,?,86.5
O=C(Nc1ncc2c(n1)CC(c1ccco1)CC2=O)c1ccccc1 (stereo not given),.,.,?,/,.,.

# Bioassay records as filed in PubChem.
